Assay [1] deals with Retinoic acid receptor RXR-alpha (Homo sapiens) (UniProt P19793). The experiment in a line: ATG_RXRa_TRANS: Attagene TRANS-FACTORIAL HepG2 Assay for human Retinoid X Receptor alpha (RXRa) (AID 2283012; active means hit-call score of the fitted dose curve at least 0.9, where 1 is the maximum). A digest of the protocol: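 Cells (HepG2) carried transiently transfected GAL4-responsive reporter units. Following a 24 h chemical incubation, reporter mRNA induction was read via RT-PCR fragment analysis; DMSO served as negative control and baseline.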
Chain of Retinoic acid receptor RXR-alpha (Homo sapiens) (P19793 whole entry, looked up, the tested form may be a part): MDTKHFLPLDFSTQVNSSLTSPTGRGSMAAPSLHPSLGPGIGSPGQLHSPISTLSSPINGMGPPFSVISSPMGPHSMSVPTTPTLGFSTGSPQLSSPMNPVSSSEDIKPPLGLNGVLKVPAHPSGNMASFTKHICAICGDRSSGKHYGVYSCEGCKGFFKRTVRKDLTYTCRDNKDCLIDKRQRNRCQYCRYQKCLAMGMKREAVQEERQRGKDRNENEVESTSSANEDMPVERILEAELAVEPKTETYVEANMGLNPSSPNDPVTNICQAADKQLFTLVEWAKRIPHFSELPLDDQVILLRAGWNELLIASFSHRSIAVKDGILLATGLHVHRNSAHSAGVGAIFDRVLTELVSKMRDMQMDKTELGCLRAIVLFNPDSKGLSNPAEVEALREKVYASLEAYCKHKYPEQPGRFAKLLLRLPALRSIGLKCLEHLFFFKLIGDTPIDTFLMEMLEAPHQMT

Assay [2] deals with human Retinoid X Receptor beta (RXRb), RXRB (gene 6257) (UniProt P28702). The assay can be described thus: ATG_RXRb_TRANS: Attagene TRANS-FACTORIAL HepG2 Assay for human Retinoid X Receptor beta (RXRb) (AID 2283013; active means hit-call score of the fitted dose curve at least 0.9, where 1 is the maximum). The gist of the method: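 Multiplexed TRANS reporter assay in HepG2; 24 h dosing; reporter mRNA by RT-PCR/CE fluorescence; gain-of-signal relative to DMSO.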
Chain of human Retinoid X Receptor beta (RXRb), RXRB (gene 6257) (P28702 whole entry, looked up): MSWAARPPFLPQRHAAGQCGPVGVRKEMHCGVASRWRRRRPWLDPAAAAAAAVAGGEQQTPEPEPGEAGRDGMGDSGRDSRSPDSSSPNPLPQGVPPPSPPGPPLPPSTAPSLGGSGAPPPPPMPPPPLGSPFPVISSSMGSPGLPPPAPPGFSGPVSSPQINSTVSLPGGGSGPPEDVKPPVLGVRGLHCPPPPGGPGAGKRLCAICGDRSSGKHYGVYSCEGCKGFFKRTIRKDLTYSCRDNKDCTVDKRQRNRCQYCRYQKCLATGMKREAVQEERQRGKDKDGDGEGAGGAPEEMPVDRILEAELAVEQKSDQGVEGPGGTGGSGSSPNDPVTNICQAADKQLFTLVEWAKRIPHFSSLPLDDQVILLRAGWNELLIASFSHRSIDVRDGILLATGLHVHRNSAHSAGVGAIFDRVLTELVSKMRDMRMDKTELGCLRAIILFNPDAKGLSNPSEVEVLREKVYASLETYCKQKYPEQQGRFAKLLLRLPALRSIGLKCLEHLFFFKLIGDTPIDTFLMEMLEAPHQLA
Assay [3] deals with human Thyroid Receptor alpha (THRa1), THRA (gene 7067) (UniProt P10827). The assay can be described thus: ATG_THRa1_TRANS: Attagene TRANS-FACTORIAL HepG2 Assay for human Thyroid Receptor alpha (THRa1) (AID 2283014; active means hit-call score of the fitted dose curve at least 0.9, where 1 is the maximum). The gist of the method:
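HepG2 cells transiently transfected with chimeric NR-Gal4 and GAL4-UAS reporter units, dosed 24 h. Reporter mRNA quantified by RT-PCR, fluorescent labeling, HpaI digestion and capillary electrophoresis; gain-of-signal fit versus DMSO.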

Assay [4] deals with human Vitamin D Receptor (VDR), VDR (gene 7421) (UniProt P11473). The experiment in a line: ATG_VDR_TRANS: Attagene TRANS-FACTORIAL HepG2 Assay for human Vitamin D Receptor (VDR) (AID 2283022; active means hit-call score of the fitted dose curve at least 0.9, where 1 is the maximum). A digest of the protocol: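 HepG2 cells were transiently transfected with GAL4-UAS reporter units and a chimeric VDR-Gal4 construct, then dosed for 24 hours. Reporter mRNA was quantified by RT-PCR, fluorescent labeling, HpaI digestion and capillary electrophoresis; gain of signal analysed vs DMSO.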
Chain of human Vitamin D Receptor (VDR), VDR (gene 7421) (P11473 whole entry, looked up, the tested form may be a part): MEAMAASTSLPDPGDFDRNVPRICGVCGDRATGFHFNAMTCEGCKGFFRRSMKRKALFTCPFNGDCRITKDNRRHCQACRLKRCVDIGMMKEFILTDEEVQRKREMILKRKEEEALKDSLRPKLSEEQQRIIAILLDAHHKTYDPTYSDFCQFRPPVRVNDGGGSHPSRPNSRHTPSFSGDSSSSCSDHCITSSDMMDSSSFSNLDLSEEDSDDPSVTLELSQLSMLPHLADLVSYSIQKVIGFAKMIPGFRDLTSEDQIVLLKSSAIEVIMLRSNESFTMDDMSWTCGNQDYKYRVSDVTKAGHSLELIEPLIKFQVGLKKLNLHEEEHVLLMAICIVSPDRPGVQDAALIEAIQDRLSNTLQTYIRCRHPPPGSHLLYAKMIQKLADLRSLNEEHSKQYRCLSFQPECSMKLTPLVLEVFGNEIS

Read-out in assay [5]: E-selectin (Homo sapiens) (UniProt P16581)
The experiment in a line: BSK_3C_Eselectin: BioMAP Diversity Plus: 3C Assay for Eselectin Biomarker Activity (AID 2283015).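 Further: cell surface E-selectin protein quantified by ELISA 24 h after dosing.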 To be noted: primary human endothelial cells (HUVEC); actives raise or lower the signal. A digest of the protocol: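 Primary human umbilical vein endothelial cells (3C system), read 24 h after compound addition; E-selectin measured by ELISA. Bidirectional curve fitting against DMSO baseline; cytotoxicity by parallel SRB total-protein staining.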

Read-out in assay [6]: Interleukin-1 alpha (IL1a), IL1A (gene 3552)
The experiment in a line: BSK_BE3C_IL1a: BioMAP Diversity Plus: BE3C Assay for Interleukin-1 alpha (IL1a) Biomarker Activity (AID 2283016). To be noted: primary human bronchial epithelial cells; actives raise or lower the signal. A digest of the protocol:
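Cultures of primary human bronchial epithelial cells receive test chemical. After 24 h, IL-1a is quantified by ELISA, while parallel wells are fixed in TCA and SRB-stained for total protein. Changes in either direction are fitted relative to DMSO.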

Read-out in assay [7]: Monocyte Chemoattractant Protein-1 (MCP1), CCL2 (gene 6347)
The assay can be described thus: BSK_3C_MCP1: BioMAP Diversity Plus: 3C Assay for Monocyte Chemoattractant Protein-1 (MCP1) Biomarker Activity (AID 2283017). To be noted: primary human endothelial cells (HUVEC); actives raise or lower the signal. The gist of the method: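 Human umbilical vein endothelial cells (3C system) exposed to chemicals for 24 h; MCP-1 quantified by ELISA against the DMSO baseline with bidirectional fitting, and parallel SRB staining used to assess cytotoxicity.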

Read-out in assay [8]: Monocyte Chemoattractant Protein-1 (MCP1), CCL2 (gene 6347)
The experiment in a line: BSK_4H_MCP1: BioMAP Diversity Plus: 4H Assay for Monocyte Chemoattractant Protein-1 (MCP1) Biomarker Activity (AID 2283018). The following applies: primary human endothelial cells (HUVEC); actives raise or lower the signal. A digest of the protocol: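 Readout: MCP-1 ELISA on compound-treated HUVEC, sampled 24 h post-dosing. Baseline and negative control DMSO; bidirectional fit. Overt toxicity checked alongside by sulforhodamine B protein staining at time of biomarker measurement.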

Read-out in assay [9]: Human Leukocyte Antigen - DR isotype (HLADR), HLA-DRA (gene 3122)
The assay can be described thus: BSK_3C_HLADR: BioMAP Diversity Plus: 3C Assay for Human Leukocyte Antigen - DR isotype (HLADR) Biomarker Activity (AID 2283019). To be noted: primary human endothelial cells (HUVEC); actives raise or lower the signal. A digest of the protocol: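 HUVEC monoculture, HLA-DR measured by ELISA 24 h after chemical dosing. Fitted bidirectionally against DMSO baseline; parallel SRB staining assessed cytotoxicity, with 3C proliferation read by SRB at 48 h.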

Read-out in assay [10]: Interleukin-8 (IL8), CXCL8 (gene 3576)
The experiment in a line: BSK_3C_IL8: BioMAP Diversity Plus: 3C Assay for Interleukin-8 (IL8) Biomarker Activity (AID 2283020). To be noted: primary human endothelial cells (HUVEC); actives raise or lower the signal. The gist of the method:
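Human vascular endothelial cells (umbilical vein) in the 3C system; IL-8 level detected by ELISA at 24 h post-dose, with DMSO as baseline.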

Read-out in assay [11]: Monokine induced gamma interferon (MIG), CXCL9 (gene 4283)
The experiment in a line: BSK_3C_MIG: BioMAP Diversity Plus: 3C Assay for Monokine induced gamma interferon (MIG) Biomarker Activity (AID 2283021). To be noted: primary human endothelial cells (HUVEC); actives raise or lower the signal. The gist of the method:
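After 24 h of treatment, human umbilical vein endothelial cultures (3C system) had their MIG biomarker level determined by ELISA, with DMSO serving as negative control.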

Assay [12] is described as follows: BSK_3C_SRB: Viability Assessment in the BioMAP Diversity Plus: 3C Assay (AID 2283023).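 Further: fitted both ways against DMSO so a hit may be signal rise or drop.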 To be noted: primary human endothelial cells (HUVEC). The gist of the method:
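Human umbilical vein endothelial cells in the 3C system, treated 24 h. Total protein measured by 0.1% sulforhodamine B staining after 10% TCA fixation, read at 560 nm; bidirectional fit versus DMSO.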

Read-out in assay [13]: Matrix Metallopeptidase 1 (MMP1), MMP1 (gene 4312)
The assay can be described thus: BSK_BE3C_MMP1: BioMAP Diversity Plus: BE3C Assay for Matrix Metallopeptidase 1 (MMP1) Biomarker Activity (AID 2283024). To be noted: primary human bronchial epithelial cells; actives raise or lower the signal. A digest of the protocol:
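Dose cells, wait 24 h, run MMP1 ELISA; cells are human bronchial epithelial primaries. Both increases and decreases relative to DMSO counted.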

Read-out in assay [14]: Pselectin, SELP (gene 6403)
The assay can be described thus: BSK_4H_Pselectin: BioMAP Diversity Plus: 4H Assay for Pselectin Biomarker Activity (AID 2283026). To be noted: primary human endothelial cells (HUVEC); actives raise or lower the signal. The gist of the method: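 Human vascular endothelium from umbilical vein; P-selectin measured by ELISA at 24 h post-dose, with cytotoxicity checked by sulforhodamine B total-protein staining in parallel cultures (0.1% SRB after 10% TCA fixation, read at 560 nm).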

Assay [15] can be described thus: BSK_4H_SRB: Viability Assessment in the BioMAP Diversity Plus: 4H Assay (AID 2283027).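 Further: cells exposed to compound for 24 h before staining.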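 On AC50: curves fitted both ways versus DMSO so AC50 may be loss or gain.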 To be noted: primary human endothelial cells (HUVEC). A digest of the protocol: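 Absorbance at 560 nm of SRB-stained total protein served as the viability read-out in confluent primary human umbilical vein endothelium 24 h after chemical treatment. Curves were fitted bidirectionally against DMSO as negative control.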

Assay [16] is described as follows: BSK_BE3C_SRB: Viability Assessment in the BioMAP Diversity Plus: BE3C Assay (AID 2283028). To be noted: primary human bronchial epithelial cells. A digest of the protocol: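 Human bronchial epithelial primary cells in confluent culture, 24 h after chemical dosing; total protein by 0.1% SRB staining after 10% TCA fixation, read at 560 nm. Bidirectional fitting versus DMSO baseline.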

Read-out in assay [17]: Thrombomodulin, THBD (gene 7056)
The assay can be described thus: BSK_3C_Thrombomodulin: BioMAP Diversity Plus: 3C Assay for Thrombomodulin Biomarker Activity (AID 2283029). The following applies: primary human endothelial cells (HUVEC); actives raise or lower the signal. A digest of the protocol:
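Thrombomodulin ELISA, human primary HUVEC, 24 h post-dose; data fitted in both directions relative to DMSO.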

Read-out in assay [18]: Urokinase-type plasminogen activator receptor (uPAR), PLAUR (gene 5329)
The assay can be described thus: BSK_4H_uPAR: BioMAP Diversity Plus: 4H Assay for Urokinase-type plasminogen activator receptor (uPAR) Biomarker Activity (AID 2283030). To be noted: primary human endothelial cells (HUVEC); actives raise or lower the signal. A digest of the protocol:
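Human umbilical vein endothelial cells in the 4H system, 24 h after chemical dosing. Cell-surface uPAR measured by ELISA, fitted in both directions versus DMSO; cytotoxicity checked by SRB total protein in parallel cultures.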

Read-out in assay [19]: Vascular endothelial growth factor receptor 2 (Homo sapiens) (UniProt P35968)
The assay can be described thus: BSK_4H_VEGFRII: BioMAP Diversity Plus: 4H Assay for Vascular endothelial growth factor receptor 2 (VEGFR2) Biomarker Activity (AID 2283031).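 On AC50: cell-surface VEGFR2 protein level quantified by ELISA.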 To be noted: primary human endothelial cells (HUVEC); actives raise or lower the signal. The gist of the method: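 Primary human umbilical vein endothelial cells (4H system), 24 h exposure; cell-surface VEGFR2 measured by ELISA. Bidirectional fitting versus DMSO; cytotoxicity checked in parallel by SRB total-protein staining.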

Read-out in assay [20]: Human Leukocyte Antigen - DR isotype (HLADR), HLA-DRA (gene 3122)
The assay can be described thus: BSK_BE3C_HLADR: BioMAP Diversity Plus: BE3C Assay for Human Leukocyte Antigen - DR isotype (HLADR) Biomarker Activity (AID 2283032). To be noted: primary human bronchial epithelial cells; actives raise or lower the signal. A digest of the protocol:
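Signal came from an ELISA for HLA-DR in human bronchial epithelial primary cells harvested 24 h after treatment; gain- and loss-of-signal fitting used DMSO controls as reference.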

Results filed as inconclusive are left out. Some structures have more than one record in an assay (separate samples or runs), and their calls can disagree. Activity calls are given as the source filed them. How the source made its calls, unless noted: active means hit-call score of the fitted dose curve at least 0.9, where 1 is the maximum; inactive means score below 0.9.

The results in this text go back to PubChem BioAssay (EPA / NIEHS).

Chain of E-selectin (Homo sapiens) (P16581 whole entry, looked up): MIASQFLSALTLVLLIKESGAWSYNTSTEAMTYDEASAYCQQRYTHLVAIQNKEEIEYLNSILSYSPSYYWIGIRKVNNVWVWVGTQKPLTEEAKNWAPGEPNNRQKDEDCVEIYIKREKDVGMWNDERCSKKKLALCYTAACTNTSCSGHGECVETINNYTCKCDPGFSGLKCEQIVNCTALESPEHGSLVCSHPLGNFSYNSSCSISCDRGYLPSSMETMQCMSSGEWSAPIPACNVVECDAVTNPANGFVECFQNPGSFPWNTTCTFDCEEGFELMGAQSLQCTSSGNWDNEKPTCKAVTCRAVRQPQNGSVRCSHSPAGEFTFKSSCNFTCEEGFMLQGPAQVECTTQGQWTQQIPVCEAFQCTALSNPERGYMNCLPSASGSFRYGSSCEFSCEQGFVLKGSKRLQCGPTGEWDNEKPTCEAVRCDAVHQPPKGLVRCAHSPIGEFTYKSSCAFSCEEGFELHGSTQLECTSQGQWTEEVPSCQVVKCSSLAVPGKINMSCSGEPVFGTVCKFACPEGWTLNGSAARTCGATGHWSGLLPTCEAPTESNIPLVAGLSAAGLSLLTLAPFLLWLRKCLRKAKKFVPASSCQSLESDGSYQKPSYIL
Chain of human Thyroid Receptor alpha (THRa1), THRA (gene 7067) (P10827 whole entry, looked up, the tested form may be a part): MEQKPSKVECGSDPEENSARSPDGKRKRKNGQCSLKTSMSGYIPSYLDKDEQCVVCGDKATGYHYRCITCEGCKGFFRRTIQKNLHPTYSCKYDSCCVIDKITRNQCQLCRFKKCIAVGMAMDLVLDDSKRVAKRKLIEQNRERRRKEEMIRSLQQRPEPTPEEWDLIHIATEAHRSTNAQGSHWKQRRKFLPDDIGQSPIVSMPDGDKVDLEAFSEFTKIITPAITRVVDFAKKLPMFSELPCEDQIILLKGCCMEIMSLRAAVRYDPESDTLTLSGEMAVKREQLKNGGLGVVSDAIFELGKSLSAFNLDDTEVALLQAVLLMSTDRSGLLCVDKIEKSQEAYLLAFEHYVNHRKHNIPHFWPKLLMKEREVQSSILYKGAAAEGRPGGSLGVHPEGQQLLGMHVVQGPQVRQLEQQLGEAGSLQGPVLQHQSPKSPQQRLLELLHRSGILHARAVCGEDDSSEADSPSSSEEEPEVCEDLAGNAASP

Regarding `CC(CCO)CCc1ccccc1` (centres undefined), the molecule was called inactive in [1], in assay [2], in assay [3] and in [4].
With `Nc1nc2ccc([N+](=O)[O-])cc2s1`, the molecule was classed as inactive in [1], in assay [2], in [3] and in assay [4].
For the molecule `Nc1cc([N+](=O)[O-])ccc1O`, the molecule was called inactive in assay [1], in assay [2], in assay [5], in assay [6], in assay [7] and in assay [8]. Moreover, the result in [9], in assay [10], in [11], in assay [4], in assay [12] and in assay [13] was inactive. Also, the outcome in assay [14], in assay [15], in assay [16], in assay [17], in assay [18] and in assay [19] was inactive. Further, in [13], the AC50 was 0.15 µM (active).
As to `OC1OC[C@@H](O)[C@H](O)[C@H]1O` (some centres undefined), the outcome in [1], in assay [2], in [5], in [6], in assay [7] and in assay [8] was inactive. Also, the outcome in [9], in assay [10], in [11], in [12], in assay [13] and in assay [14] was inactive. Also, the outcome in assay [15], in assay [16], in assay [17], in assay [18] and in assay [19] was inactive. Moreover, the AC50 in assay [10] is 5.39 µM (active).
In the case of `NCCNCCN`, the result in [1], in assay [2], in [5], in assay [6], in assay [7] and in [8] was inactive. Moreover, the result in assay [9], in assay [10], in [11], in [12], in assay [13] and in assay [14] was inactive. Also, the outcome in assay [15], in assay [16], in assay [17], in [18] and in assay [19] was inactive.
For the molecule `CC(=O)OCCC(C)CC(C)(C)C` (centres undefined), the molecule was called inactive in [1], in assay [2], in [3], in [5], in assay [6] and in assay [7]. Moreover, the result in assay [8], in assay [9], in assay [10], in [11], in [4] and in [12] was inactive. The outcome in assay [13], in assay [14], in assay [15], in [16], in assay [17] and in [18] was inactive. The result in assay [19] and in assay [20] was inactive.
Regarding `BrC1CCC(Br)C(Br)CCC(Br)C(Br)CCC1Br` (centres undefined), the outcome in [1], in [3], in [5], in assay [6], in assay [4] and in assay [16] was inactive. The outcome in [17] was inactive. Also, the AC50 is 8.67 µM (active) in [2]; 4.64 µM (active) in [7]; 1.58 µM (active) in [8]; 3.33 µM (active) in [9]; 4.7 µM (active) in assay [10]; 4.73 µM (active) in assay [12]. In addition, the AC50 in assay [13] is 1.16 µM (active); in [14] it was 2.57 µM (active); in assay [15] it was 4.73 µM (active); in assay [18] it was 4.6 µM (active); in [19] it was 2.62 µM (active).
Take `Cc1ccccc1C=O`: the outcome in assay [1], in assay [2], in [3] and in assay [4] was inactive.
